Data: PubChem BioAssay (EPA / NIEHS)
Calls of active or inactive are those of the source. How the source made its calls: active means hit-call score of the fitted dose curve at least 0.9, where 1 is the maximum; inactive means score below 0.9.

Assays:
Settings in all cases: mRNA level, 48 h; actives raise or lower the signal
[1] = read-out: Ezrin (EZR), EZR (gene 7430); experiment: LTEA_HepaRG_EZR: Life Technologies and Expression Analysis (LTEA) Assay for Ezrin (EZR) using HepaRG (AID 2283491)
Method in brief: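 HepaRG, 48 h chemical exposure, 8-pt half-log series from 100 uM, 0.5% DMSO vehicle, duplicates. Read-out: EZR mRNA by TaqMan qRT-PCR (Fluidigm array), housekeeping-normalized; bidirectional curve fit vs DMSO baseline.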

CYP3A5 (gene 1577) = experiment: LTEA_HepaRG_CYP3A5: Life Technologies and Expression Analysis (LTEA) Assay for CYP3A5 using HepaRG (AID 2283493)
Method in brief: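 Human HepaRG hepatic cells receive 48 h chemical treatment at eight concentrations (half-log steps from 100 uM) in 0.5% DMSO. Expression of CYP3A5 is quantified by Fluidigm qRT-PCR and normalized to three reference genes.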

[2] = read-out: Fatty Acid-Binding Protein 1 (FABP1), FABP1 (gene 2168); experiment: LTEA_HepaRG_FABP1: Life Technologies and Expression Analysis (LTEA) Assay for Fatty Acid-Binding Protein 1 (FABP1) using HepaRG (AID 2283494)
Method in brief: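 qRT-PCR readout of FABP1 transcript (normalized to three housekeeping genes) after 48 h chemical exposure of HepaRG cells; eight concentrations, half-log steps, max 100 uM, 0.5% DMSO vehicle; gain or loss fitted relative to DMSO baseline.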

[3] = read-out: Cytochrome P450 4A22 (Homo sapiens) (UniProt Q5TCH4); experiment: LTEA_HepaRG_CYP4A22: Life Technologies and Expression Analysis (LTEA) Assay for Cytochrome P450 4A22 (CYP4A22) using HepaRG (AID 2283495)
Method in brief: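 HepaRG, 48 h post-plating -> serum-free induction medium; dosed 48 h, duplicate, 8 conc. (100 uM top, half-log), 0.5% DMSO. Readout: CYP4A22 mRNA by qRT-PCR, ACTB/GAPDH/POLR2A normalization; gain/loss fit relative to DMSO.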

[4] = read-out: Cytochrome P450 7A1 (Homo sapiens) (UniProt P22680); experiment: LTEA_HepaRG_CYP7A1: Life Technologies and Expression Analysis (LTEA) Assay for Cytochrome P450 7A1 (CYP7A1) using HepaRG (AID 2283496)
Method in brief: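 HepaRG, 48 h exposure, 8-pt half-log series from 100 uM, 0.5% DMSO vehicle, duplicates. Readout: TaqMan qRT-PCR mRNA vs three housekeeping genes; bidirectional curve fit against DMSO baseline.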

[5] = read-out: Glutathione S-Transferase (GSTA2), GSTA2 (gene 2939); experiment: LTEA_HepaRG_GSTA2: Life Technologies and Expression Analysis (LTEA) Assay for Glutathione S-Transferase (GSTA2) using HepaRG (AID 2283497)
Method in brief: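 qRT-PCR readout of GSTA2 transcript, normalized to three housekeeping genes, fitted bidirectionally against 0.5% DMSO baseline. Differentiated HepaRG cells received compound for 48 h at 8 concentrations (top 100 uM, half-log steps).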

[6] = read-out: Glutamate-cysteine ligase catalytic (GCLC), GCLC (gene 2729); experiment: LTEA_HepaRG_GCLC: Life Technologies and Expression Analysis (LTEA) Assay for Glutamate-cysteine ligase catalytic (GCLC) using HepaRG (AID 2283498)
Method in brief: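 HepaRG, 48 h exposure, 8-pt half-log series from 100 uM, 0.5% DMSO vehicle; TaqMan qRT-PCR for GCLC mRNA, housekeeping-normalized; bidirectional curve fit vs DMSO baseline.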

[7] = read-out: growth arrest and DNA damage 45 (GADD45G), GADD45G (gene 10912); experiment: LTEA_HepaRG_GADD45G: Life Technologies and Expression Analysis (LTEA) Assay for growth arrest and DNA damage 45 (GADD45G) using HepaRG (AID 2283499)
Method in brief: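 HepaRG, 48 h exposure, top 100 uM, half-log 8-point series, 0.5% DMSO vehicle, duplicates. Readout: GADD45G transcript by qRT-PCR (Fluidigm array), housekeeping-normalised (ACTB/GAPDH/POLR2A). Bidirectional curve fit vs DMSO baseline.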

[8] = read-out: Glutamate-cysteine ligase regulatory (GCLM), GCLM (gene 2730); experiment: LTEA_HepaRG_GCLM: Life Technologies and Expression Analysis (LTEA) Assay for Glutamate-cysteine ligase regulatory (GCLM) using HepaRG (AID 2283500)
Method in brief: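 Endpoint is GCLM transcript level by qRT-PCR, normalized to three housekeeping genes, after 48 h chemical exposure of human HepaRG cells (0.5% DMSO vehicle, top 100 uM, half-log dilutions). Fitting was bidirectional relative to DMSO.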

[9] = read-out: Cytochrome P450 3A7 (Homo sapiens) (UniProt P24462); experiment: LTEA_HepaRG_CYP3A7: Life Technologies and Expression Analysis (LTEA) Assay for CYP3A7 using HepaRG (AID 2283492)
Method in brief: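 CYP3A7 transcript levels were read by TaqMan qRT-PCR on Fluidigm arrays after 48 h chemical exposure of human HepaRG cells, with housekeeping-gene normalisation. Eight half-log concentrations up to 100 uM in 0.5% DMSO were tested in duplicate.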

Measured: AC50

Cytochrome P450 3A7 (Homo sapiens), sequence (P24462 whole entry, looked up): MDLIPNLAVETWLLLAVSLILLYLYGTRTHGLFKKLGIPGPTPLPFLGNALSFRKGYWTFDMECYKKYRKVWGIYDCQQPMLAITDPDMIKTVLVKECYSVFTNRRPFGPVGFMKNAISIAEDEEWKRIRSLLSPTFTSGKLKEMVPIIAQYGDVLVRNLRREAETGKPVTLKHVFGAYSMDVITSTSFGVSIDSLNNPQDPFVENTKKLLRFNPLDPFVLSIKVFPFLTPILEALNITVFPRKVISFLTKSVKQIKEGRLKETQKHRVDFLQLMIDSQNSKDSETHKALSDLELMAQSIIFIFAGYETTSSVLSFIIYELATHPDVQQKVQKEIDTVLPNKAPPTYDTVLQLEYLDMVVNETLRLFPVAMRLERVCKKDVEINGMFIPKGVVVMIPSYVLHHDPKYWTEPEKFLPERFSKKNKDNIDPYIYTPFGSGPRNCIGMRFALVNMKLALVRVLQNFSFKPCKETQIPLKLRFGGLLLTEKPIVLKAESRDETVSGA

NC(=Nc1ccccc1)Nc1ccccc1
not listed: [9]
inactive: all other assays above

CCCCC(CC)COC(=O)CCCCCCCC(=O)OCC(CC)CCCC (configuration not stated)
not listed: [5] | [6]
inactive: all other assays above

CC(=O)O[C@]1(C(C)=O)CC[C@H]2[C@@H]3C=C(Cl)C4=CC(=O)[C@@H]5C[C@@H]5[C@]4(C)[C@H]3CC[C@@]21C
inactive: [1] | [3] | [8]
active: CYP3A5 (gene 1577) 50 µM | [2] 21.7 µM | [4] 59 µM | [5] 15.8 µM | [7] 50 µM

C#CC(O)C(CC)CCCC (configuration not stated)
not listed: [6] | [9]
inactive: all other assays above

Cc1cc(SC2=C(O)C[C@@](CCc3ccc(N)cc3)(C(C)C)OC2=O)c(C(C)(C)C)cc1CO
active: [2] 3.12 µM | [3] 1.67 µM | [4] 16.1 µM
not listed: [9]
inactive: all other assays above

c1ccc2occc2c1
not listed: [6] | [9]
inactive: all other assays above

CCCCCCCC(=O)OC
not listed: [5] | [6]
inactive: all other assays above

CCc1cc(C2=C(C(=O)O)N(c3ccccc3C(F)(F)F)S(=O)(=O)c3ccccc32)cc2c1OCO2
inactive: [1] | CYP3A5 (gene 1577) | [2] | [7]
active: [9] 0.645 µM | [3] 41 µM | [4] 72.2 µM | [8] 68.2 µM

CC(C)NCC(O)c1ccc(O)c(O)c1 (configuration not stated)
inactive: [3] | [7] | [8]
active: [1] 1.8 µM | CYP3A5 (gene 1577) 0.153 µM | [2] 0.479 µM | [4] 0.212 µM | [5] 0.222 µM

CN(C)C(=O)NC1(c2ccccc2)CCN(CC[C@@]2(c3ccc(F)c(F)c3)CN(C(=O)c3ccccc3)CCO2)CC1
active: [9] 2.8 µM | [3] 47.3 µM | [7] 75.1 µM
not listed: [5] | [6]
inactive: all other assays above

CC(N)=O
not listed: [6] | [9]
inactive: all other assays above

O=C(Oc1ccccc1)c1cccc(C(=O)Oc2ccccc2)c1
not listed: [9]
inactive: all other assays above

O=[Si]=O
not listed: [3] | [4] | [6]
inactive: all other assays above

CCCCC(CC)COP(=O)(OCC(CC)CCCC)OCC(CC)CCCC (configuration not stated)
not listed: [6] | [9]
inactive: all other assays above

CCCCCCC(C=O)=Cc1ccccc1
not listed: [5] | [6] | [9]
inactive: all other assays above

C=CCc1ccc(OC)c(OC)c1
not listed: [5] | [9]
inactive: all other assays above

CCCCCCC(CCCCCCCCCCC(=O)OCC(COC(C)=O)OC(C)=O)OC(C)=O (configuration not stated)
not listed: [5] | [6] | [9]
inactive: all other assays above

O=C(O)CN(CC(=O)O)CC(=O)O
not listed: [6] | [9]
inactive: all other assays above

CC(C)COC(=O)CCCCC(=O)OCC(C)C
not listed: [5] | [9]
inactive: all other assays above

CC(=O)S[C@H](C(=O)N[C@H]1Cc2ccccc2[C@H]2CCC[C@@H](C(=O)O)N2C1=O)C(C)C
not listed: [6] | [9]
inactive: all other assays above

NC=O
not listed: [5] | [6] | [9]
inactive: all other assays above
